# PubChem BioAssay (EPA / NIEHS)
# Inconclusive results are not listed. Calls of active or inactive are those of the source. The calls were made as follows: active = hit-call score of the fitted dose curve at least 0.9, where 1 is the maximum; inconclusive = response in the unintended direction; inactive = score below 0.9.
# Test: ACEA_ER_AUC_viability: ACEA Biosciences xCELLigence Real-Time Cell Analysis on Estrogen Receptor Agonism for Viability (AID 2283782);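 also: hit means loss of impedance signal meaning reduced cell growth or viability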
# Outline: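 Continuous-exposure impedance cell analysis uses T-47D cells in charcoal-stripped serum, eight 1:4 dilutions topping at 100 uM final, biological duplicate. Area under the growth curve at 80 h is fitted against DMSO baseline.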
Compound,outcome,AC50
COc1cc(C=O)ccc1OC(=O)C(C)C,inactive,
c1ccc2sc(SN(C3CCCCC3)C3CCCCC3)nc2c1,,81.8 µM (active)
Nc1ccc(S(=O)(=O)O)c(N)c1,inactive,
CCCCCCCCC,inactive,
CC(C#N)(CCC(=O)O)N=NC(C)(C#N)CCC(=O)O (centres undefined),inactive,
C=C(C)[C@@H]1CCC2=CC(=O)C[C@@H](C)[C@]2(C)C1,,80.7 µM (active)
Cc1ccc(O)c(C(C)(C)C)c1,,26.2 µM (active)
CC(C)=CCC[C@H](C)CC=O,inactive,
Nc1ccc(F)c([N+](=O)[O-])c1,,26.5 µM (active)
CCCCCOC(=O)CCC,inactive,
O=C(O)Cc1cccc2ccccc12,inactive,
CCCC1CCC(=O)O1 (centres undefined),inactive,
CCC(O)CO (centres undefined),,26 µM (active)
CNC[C@H](O)c1cccc(O)c1,,50 µM (active)
CCCCC/C=C/C=C/C=O,,81.1 µM (active)
CO[Si](C)(OC)c1ccccc1,inactive,
OCCOCCOCCOCCO,inactive,

Compound,outcome,AC50
CC(=O)c1c(C)cc(C(C)(C)C)cc1C,,77.7 µM (active)
CC(C)(N)CO,inactive,
NCCOCCO,inactive,
CCCc1ccccc1O,,64.2 µM (active)
CCCCOCCOCCOCCOCCO,inactive,
CCCCCCOC(=O)CCCCC,inactive,
Nc1cc([N+](=O)[O-])ccc1Cl,,76.3 µM (active)
CCCC/C=C\CCCCCCCCCC=O,,91.2 µM (active)
CC(C)C(C)(C)C(C)(C)C(C)(C)S,inactive,
CCCCN,,45.1 µM (active)
CCCCCCOC(=O)CC,,23.9 µM (active)
Clc1ccc(Cl)c(Cl)c1Cl,inactive,
OC1C(O)C(O)C(O)C(O)C1O (centres undefined),inactive,
O=[N+]([O-])c1cc(C(F)(F)F)ccc1Cl,,49.8 µM (active)
Cc1cccc(C)c1C,,26.4 µM (active)
CC(C)[C@H]1CC[C@@H](C)CC1=O,inactive,
CC1=CC(=O)NS(=O)(=O)O1,inactive,
